Experimental data published in PubChem BioAssay (EPA / NIEHS).
Results filed as inconclusive are left out. The source made the active and inactive calls. Rule for the calls: active = hit-call score of the fitted dose curve at least 0.9, where 1 is the maximum; inconclusive = response in the unintended direction; inactive = score below 0.9.

These compounds were tested against PGR (gene 5241) (UniProt P06401) (assay: NVS_NR_hPR: NovaScreen (NVS) Nuclear Receptor Binding Assay for human Progestron Receptor (PR) (AID 2283360);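 note: active means loss of bound radioligand signal versus DMSO baseline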).
Method: NVS_NR_hPR is a biochemical, single-readout assay that uses extracted gene-proteins from T47D in a cell-free assay. Measurements were taken 18 hours after chemical dosing in a 96-well plate.NVS_NR_hPR is one of one assay component(s) measured or calculated from the NVS_NR_hPR assay. It is designed to make measurements of radioligand binding, a form of binding reporter, as detected with scintillation counting signals by Lysate-based radiodetection technology.Data from the assay component NVS_NR_hPR was analyzed into 1 assay endpoint. This assay endpoint, NVS_NR_hPR, was analyzed in the positive analysis fitting direction relative to DMSO as the negative control and baseline of activity. Using a type of binding reporter, loss-of-signal activity can be used to understand changes in the binding as they relate to the gene PGR. Furthermore, this assay endpoint can be referred to as a primary readout, because the performed assay has only produced 1 assay endpoint. To generalize the intended target to other relatable targets, this assay endpoint is annotated to the nuclear receptor intended target family, where the subfamily is steroidal.
Binding assays used specific radioligands (tritiated, iodinated) with non-radioactive competitive displacement ligands in agonist or antagonist protocols (as indicated) and various reference compounds and inhibitors to titrate specific binding to receptors and transporters. Most enzyme assays (CYPs, kinases, phosphatases, proteases, HDACs) used recombinant protein and specific substrates (fluorescence mostly, some colorimetric and radioactive) and inhibitors, followed by a biochemical separation of substrate and product. All assays for the biochemical HTS were initially run in duplicate at a single concentration (10 uM for CYP450 assays and 25 uM for all others). […] Each assay was run with positive and negative controls, and concurrent controls on every plate. The follow-up (secondary) screen tested active chemical-pairs in concentration series, as well as a few additional assays not tested in the primary screen, some selected negative inactives, and several cases re-run in the concentration series for confirmatory purposes.

Chain of PGR (gene 5241) (P06401 whole entry, looked up): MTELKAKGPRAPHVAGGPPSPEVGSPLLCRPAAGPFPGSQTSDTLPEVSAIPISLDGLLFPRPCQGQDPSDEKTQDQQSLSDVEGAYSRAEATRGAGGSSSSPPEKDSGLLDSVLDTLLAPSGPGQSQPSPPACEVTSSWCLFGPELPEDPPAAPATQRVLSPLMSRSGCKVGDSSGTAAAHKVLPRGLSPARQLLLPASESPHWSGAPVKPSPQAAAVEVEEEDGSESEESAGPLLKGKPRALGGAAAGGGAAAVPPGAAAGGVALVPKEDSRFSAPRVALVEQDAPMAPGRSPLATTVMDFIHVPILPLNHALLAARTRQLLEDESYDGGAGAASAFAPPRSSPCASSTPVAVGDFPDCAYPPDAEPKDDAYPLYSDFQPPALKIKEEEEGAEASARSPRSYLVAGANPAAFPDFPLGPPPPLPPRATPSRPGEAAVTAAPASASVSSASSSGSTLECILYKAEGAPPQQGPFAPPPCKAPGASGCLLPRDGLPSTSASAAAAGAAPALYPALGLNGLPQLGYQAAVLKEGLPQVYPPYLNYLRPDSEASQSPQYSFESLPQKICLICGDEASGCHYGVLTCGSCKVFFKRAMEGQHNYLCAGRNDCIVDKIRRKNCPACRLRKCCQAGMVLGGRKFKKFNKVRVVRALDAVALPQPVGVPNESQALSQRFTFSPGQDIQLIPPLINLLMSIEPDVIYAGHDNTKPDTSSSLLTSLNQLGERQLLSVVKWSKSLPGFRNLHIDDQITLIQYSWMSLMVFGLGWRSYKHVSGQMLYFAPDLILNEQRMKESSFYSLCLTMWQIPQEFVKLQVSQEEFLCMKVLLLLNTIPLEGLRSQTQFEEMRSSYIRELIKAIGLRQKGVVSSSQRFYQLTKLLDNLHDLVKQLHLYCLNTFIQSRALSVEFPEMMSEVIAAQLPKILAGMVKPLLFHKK

SMILES	outcome	AC50
CNC(=O)ON=C(SC)C(=O)N(C)C	inactive	
CCOP(=S)(OCC)Oc1ccc2c(C)c(Cl)c(=O)oc2c1		1.13 µM (active)
CCCOCC(=Nc1ccc(Cl)cc1C(F)(F)F)n1ccnc1	inactive	
CNc1cnn(-c2cccc(C(F)(F)F)c2)c(=O)c1Cl	inactive	
CCOC(=O)CC(SP(=O)(OC)OC)C(=O)OCC (centres undefined)	inactive	
C=C(C)[C@H]1Cc2c(ccc3c2O[C@@H]2COc4cc(OC)c(OC)cc4[C@@H]2C3=O)O1	inactive	
CNC(=O)ON=C(C)SC	inactive	
CCOP(=S)(OCC)Oc1cc(C)nc(C(C)C)n1	inactive	
CCCSP(=O)(OCC)SCCC	inactive	
CC(C1CC1)C(O)(Cn1cncn1)c1ccc(Cl)cc1 (centres undefined)	inactive	
CCOP(=S)(OCC)Oc1ccc([N+](=O)[O-])cc1		14.6 µM (active)
CC[C@H](C)[C@H]1O[C@]2(C=C[C@@H]1C)C[C@@H]1C[C@@H](C/C=C(\C)[C@@H](O[C@H]3C[C@H](OC)[C@@H](O[C@H]4C[C@H](OC)[C@@H](NC)[C@H](C)O4)[C@H](C)O3)[C@@H](C)/C=C/C=C3\CO[C@@H]4[C@H](O)C(C)=C[C@@H](C(=O)O1)[C@]34O)O2	inactive	
CC(COc1ccc(Oc2ccccc2)cc1)Oc1ccccn1 (centres undefined)	inactive	
CCC(CC)Nc1c([N+](=O)[O-])cc(C)c(C)c1[N+](=O)[O-]	inactive	
CCCSP(=O)(OCC)Oc1ccc(Br)cc1Cl (centres undefined)		25 µM (active)
CC1(C(=O)Nc2ccc(O)c(Cl)c2Cl)CCCCC1	inactive	
CCOP(=O)(OCC)Oc1cc(C)nc(C(C)C)n1	inactive	
CCCCN(CC)c1c([N+](=O)[O-])cc(C(F)(F)F)cc1[N+](=O)[O-]	inactive	
C[Si](Cn1cncn1)(c1ccc(F)cc1)c1ccc(F)cc1	inactive	
